Only some compounds are listed: those with a hit (about 4.8% of all), similar ones and a draw of the others.
DAX1 inh-1: NR0B1 (DAX1) inhibition. P51843. HEK293 Gal4-DAX1 luciferase reporter, luminescence. inhibition, % at 6.75 µM. 0.99% of 340,000 active. AID 504766;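 active = inhibition above the mean over all tested compounds plus 3 SD, cut at about 4.2% in these data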;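 also: 0% = DAX1-transfected cells with DMSO and 100% = empty-vector control cells with DMSO; inhibition shows as a rise in luminescence from relieved DAX1 repression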
Target sequence (P51843 207-470 limits assumed): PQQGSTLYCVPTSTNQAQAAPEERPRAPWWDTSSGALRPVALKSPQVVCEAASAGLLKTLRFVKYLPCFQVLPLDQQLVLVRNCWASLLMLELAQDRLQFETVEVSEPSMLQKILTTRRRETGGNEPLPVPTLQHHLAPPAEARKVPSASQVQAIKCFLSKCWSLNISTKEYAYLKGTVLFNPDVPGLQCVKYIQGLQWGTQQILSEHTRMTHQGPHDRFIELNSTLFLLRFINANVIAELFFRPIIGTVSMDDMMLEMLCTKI
hcDAF-12 act: activates DAF-12 receptor from parasite H. contortus | HEK293 hcDAF-12 lit1-tk-luc reporter, luminescence; 0% DMSO, 100% Δ7-dafachronic acid | activation, % at 6.8 µM | 1.4% of 370,000 active | AID 652067;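 active = activation above the mean of all tested compounds plus 3 SD, cut at about 5.5% in these data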;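 also: 100% = response to 3 µM Δ7-dafachronic acid high control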
hgDAF12 agonist: agonists of H. glycines DAF-12 nuclear receptor. HEK293 GAL4-hgDAF12 UAS-luciferase reporter, agonist luminescence; normalized to butyrate control. activation, % at 6.8 µM. 1.8% of 370,000 active. AID 687014;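 active = activation above a cutoff set at the mean of all screened compounds plus 3 SD, cut at about 10% in these data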;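 also: 0% = DMSO wells and 100% = sodium butyrate wells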
ssDAF12 agonist: S. stercoralis DAF-12 activation, primary screen. 1% of 370,000 active. HEK293 ssDAF-12/GRIP1 lit1-tk-luc reporter, luminescence; % of 3 µM dafachronic acid response. activation, % at 6.8 µM;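 active = activation above the mean over all tested compounds plus 3 SD, cut at about 0.9% in these data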;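 also: 0% = DMSO-only wells and 100% = 3 µM delta7-dafachronic acid wells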
DAX1 inh-2: DAX1 (NR0B1) inhibition, primary screen | AID 652010 | 1.1% of 370,000 active | HEK293T StAR-luciferase reporter, SF-1/DAX-1 repression relief | inhibition, % at 6.8 µM;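 active = inhibition above the mean over all tested compounds plus 3 SD, cut at about 3.6% in these data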;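 also: 0% = DAX-1 cells with DMSO and 100% = cells lacking DAX-1 with DMSO; higher inhibition means more luminescence from relief of DAX-1 repression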
SMARCA2 activ: increases SMARCA2 function in MMTV reporter cells | 1% of 370,000 active | activation, % at 9.1 µM | AID 652017 | MG213 cells, MMTV-luciferase reporter, dexamethasone, overnight; in the data active = activation above about 7.8%;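 also: 0% = vehicle wells and 100% = reference activator wells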
SMARCA2 act conf: confirmation of SMARCA2 (BRM) function activators | MG213 cells, MMTV-luciferase with dexamethasone, luminescence, overnight; MG213 cells expressing E1A, Rb sequestered; DMSO wells 0%, reference activator 100% | AID 652260 | activation, % at 9.1 µM | shares compounds with SMARCA2 activ | 30% of 3,500 active;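 active = activation above its plate's cutoff, the mean activation of tested wells plus 3 SD, cut at about 7.9% in these data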
GAL4-VP16 Luc: counter-screen for SMARCA2 activators: GAL4-VP16 luciferase reporter activation | shares compounds with SMARCA2 activ | activation, % at 9.1 µM | HEK293 GAL4-VP16 pG5luc reporter, luciferase luminescence; scaled: DMSO wells 0%, SAHA wells 100% | 41% of 3,500 active;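 active = activation above the solvent-only control well mean plus 3 SD, averaged across control plates, cut at about 5.2% in these data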
Numbers without * were called inactive; x = not tested or not shown.

SMILES	DAX1 inh-1	hcDAF-12 act	hgDAF12 agonist	ssDAF12 agonist	DAX1 inh-2	SMARCA2 activ	SMARCA2 act conf	GAL4-VP16 Luc
N=c1c2c(-c3ccccc3)c(-c3ccccc3)n(Cc3ccccc3)c2ncn1CCCn1ccnc1	-3	-1	-4	-1	-1	15*	-1	-3
COc1ccccc1C1=NOC(CN2C(=O)c3ccccc3S2(=O)=O)C1 (configuration not stated)	4	2	10	-1	3	15*	7	9.1*
Fc1ccc2nc(-c3ccc(CN4CCC(c5nc6ccccc6[nH]5)CC4)cc3)c(-c3ccccc3)nc2c1	x	-2	-1	-1	-2	2	x	x
O=C(Nc1ccc(-c2cn3ccccc3n2)cc1)c1cccs1	1	1	12*	0	4	8.1*	28*	14*
COc1ccc(OC)c(S(=O)(=O)NCC2CCN(C(=O)C(=O)c3cc4ccccc4o3)CC2)c1	x	-2	-2	-1	-1	-1	x	x
CN(CC1CCCN(CCc2ccccc2F)C1)C(=O)c1ccoc1 (configuration not stated)	-1	1	1	-1	1	1	x	x
COc1cc(C)c(C(=O)Oc2cc(C)c(C(=O)O)c(O)c2C)c(O)c1C(=O)O	2	1	2	0	1	2	x	x
O=C(NC(=S)NCc1nc2ccccc2[nH]1)c1ccc(F)cc1	0	2	10*	0	1	9.9*	7	4
O=C(Nc1nc2ccc(F)cc2s1)C1CCCO1 (configuration not stated)	1	5	11*	0	4.0*	10*	12*	5.5*
COc1ccc(N=C2C(=Nc3ccc(OC)cc3)N(c3ccc(OC)cc3)C(=S)N2c2ccccc2)cc1	2	4	9	0	2	4	x	x
CCN(C)c1ccc(/C=N\n2nnnc2N)cc1	1	0	12*	-1	-1	12*	8	15*
CC1(C)CC(=O)N(CC(=O)N2CCN(Cc3ccc4c(c3)OCO4)CC2)c2ccccc2S1(=O)=O	x	-1	0	-1	0	-7	x	x
CCOC(=O)[C@]12CCCC=C1N(CCCOC)C(=O)[C@@H]2CC(=O)N1CCCCC1	x	-1	-3	0	-1	-1	x	x
Cc1ccccc1C1NS(=O)(=O)N=C1N (configuration not stated)	-1	0	1	-2	0	8.0*	0	0
O=C(Nc1nc2ccccc2[nH]1)C1CCC1	2	2	9	-2	2	8.9*	3	8.7*
Cc1cccc(NC(=O)c2ccc(NCC3CCCO3)c([N+](=O)[O-])c2)c1 (configuration not stated)	-2	-2	1	-1	1	8.1*	1	3
COC(=O)[C@]12C[C@H](CC(=O)NCCCN3CCCC3=O)C(=O)N(Cc3cccc4ccccc34)C1=C[C@H](C1CCCC1)O[C@@H]2C	x	-2	-2	-1	-1	-1	x	x
Cc1cc2oc(=O)c3c(c2cc1OC(=O)c1ccco1)CCCC3	-1	-2	-1	0	0	1	x	x
Cc1ccc(/C=N/NC(=O)c2ccccn2)o1	1	5	9	-1	3	11*	5	4
CC1CCC/C(=N\NS(=O)(=O)c2ccccc2)C1 (configuration not stated)	0	-1	1	-2	0	-2	x	x
COc1ccccc1Cc1c(-c2ccccc2)nc2ccc(Cl)cn12	x	3	6	1.5*	3	11*	3	4
Cc1cnc(NC(=O)c2ccncc2)s1	0	5	9	0	2	-3	x	x
CCCn1c2ccccc2c2nnc(SCCN3CCOCC3)nc21	-2	-3	-3	-2	-1	-1	x	x
CCOc1ccc(/C=C/C(=O)c2ccccc2)cc1	4	6.2*	8	0	2	9.9*	6	12*

High-throughput results from PubChem.
